TGFb SMAD3 inh – TGF-b pathway inhibition | HepG2 CAGA-GFP TGF-b/SMAD3 reporter, GFP fluorescence, 18 h; TGF-beta stimulated, 500 pg/mL final | Potency, µM (titrated, usually from 46.1 µM), usual class: inhibitors | 410,000 tested, 1.2% active; further: nearly all actives have a fitted effect of over 65% in size
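Using HEPG2 CAGA-GFP reporter cells at 1000 cells/well, we pinned test compounds, stimulated with recombinant TGF-beta (500 pg/mL final) and measured total well GFP after 18 h.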
HepG2 tox – HepG2 cytotoxicity, counter-screen for TGF-b inhibitors. 410,000 tested, 0.76% active. Potency, µM (doses to about 46.1 µM), usual class: cytotoxic. HepG2 CAGA-GFP viability, ATP luminescence, 18 h. AID 588856
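CellTiter-Glo luminescence gave cytotoxicity after 18 hours at 37 degrees C. The cells were HepG2 CAGA-GFP in 1% FBS DMEM, stimulated with 500 pg/mL TGF-beta after compound addition. %Activity was normalised to no-cell wells (complete cell-killing) and DMSO (no toxicity), and curves were fitted and classified.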
ATXN2 expr inh – ATXN2 expression inhibition; Potency, µM (top dose mostly 57 µM), most hits filed as inhibitors; HEK-293 ATXN2-luciferase reporter, luminescence, 24 h; 360,000 tested, 0.72% active; AID 1745845; further: nearly all actives have a fitted effect of over 55% in size
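ATXN2-luciferase reporter cells (luciferase flanked by upstream and downstream ATXN2 gene portions) were treated 24 h at 37 °C with compounds at up to 57 uM. SteadyGlo luminescence gave expression; GF-AFC fluorescence gave viability.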
GLP-1R agonist – agonists of human GLP-1 receptor; P43220; HEK293 GLP-1R CRE-luciferase, luminescence, 4-6 h; cells express a hypersensitive GLP-1R form; Potency, µM (top dose mostly 45.6 µM), most hits filed as activators; 380,000 tested, 0.007% active
Target sequence (P43220 whole entry, looked up): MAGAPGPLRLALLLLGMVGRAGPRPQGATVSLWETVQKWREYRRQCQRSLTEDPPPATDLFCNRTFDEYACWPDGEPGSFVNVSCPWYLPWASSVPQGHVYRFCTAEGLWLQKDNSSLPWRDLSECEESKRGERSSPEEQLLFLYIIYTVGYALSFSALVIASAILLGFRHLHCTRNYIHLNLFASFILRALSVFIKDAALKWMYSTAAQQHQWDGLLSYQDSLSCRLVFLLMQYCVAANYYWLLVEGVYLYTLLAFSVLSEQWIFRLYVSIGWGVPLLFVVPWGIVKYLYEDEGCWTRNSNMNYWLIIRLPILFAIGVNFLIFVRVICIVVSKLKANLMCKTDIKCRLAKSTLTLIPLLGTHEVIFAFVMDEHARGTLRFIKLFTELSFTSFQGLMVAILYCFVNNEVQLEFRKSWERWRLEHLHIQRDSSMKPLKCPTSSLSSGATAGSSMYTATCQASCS
GLP1R inv ag – acts as inverse agonist at human GLP-1 receptor. 410,000 tested, 1.6% active. Potency, µM (top dose mostly 38.3 µM), actives largely listed as inhibitors. P43220. HEK293 GLP-1R CRE-luciferase, luminescence, 24 h; GLP-1R form is constitutively active. AID 624417; further: nearly all actives have a fitted effect of over 55% in size
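Cells are plated, allowed 12 hours at 37 deg C, then treated with compounds for 24 hr before luciferase detection reagent is added and luminescence is read after 12 min at room temperature. The HEK293 line carries constitutively active GLP-1R with a cAMP-responsive reporter.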
ATXN viability – reduces viability in counter-screen for ATXN expression inhibitors; Potency, µM (titrated, usually from 56.7 µM), actives largely listed as cytotoxic; S2 cells (HEK-293 line with an ATXN2-luciferase reporter) viability, CellTiter-Fluor protease fluorescence, 24 h; 400,000 tested, 0.49% active; further: nearly all actives have a fitted effect of over 40% in size
Hits are given with their value; - = inactive; ? = inconclusive; . = no result given; ! = not confirmed by another sample. Shown are actives, neighbours in structure and some others; about 3.7% of the full set was active somewhere. The call rests on the fitted dose curve; in most records, active means well fitted curve in the direction sought with a large enough effect; inconclusive means small, poorly fitted or top-dose-only effect, or another doubt; inactive means no such curve, though single readings can be large; an effect the other way counts as inactive or inconclusive.

SMILES	TGFb SMAD3 inh	HepG2 tox	ATXN2 expr inh	GLP-1R agonist	GLP1R inv ag	ATXN viability
COc1ccc(-c2csc(C(O)c3ccc(F)c(F)c3)n2)cc1 (stereo not given)	-	-	-	-	11µM	-
COc1ccc(NC(=S)NCCSc2ccc(C)cc2)c(OC)c1	-	-	-	-	10µM	-
O=S(=O)(Nc1ccc(NS(=O)(=O)c2ccccc2)cc1)c1ccccc1	-	-	.	-	-	-
CS(=O)(=O)N1CCc2cc(C(=O)Nc3ccc(Cl)c(C(F)(F)F)c3)ccc21	?	-	?	.	10µM	?
Cc1ccc(NS(=O)(=O)c2ccc(-c3cc(C)no3)cc2)c(Br)c1	?	-	.	.	?	.
CCOC(=O)c1ccc(NC(=O)c2nc(SCc3ccccc3F)ncc2Cl)cc1	-	-	.	.	?	.
CCCCCC(C)n1[nH]c(=O)cc1N (stereo not given)	?	-	-	-	-	-
Cc1cc(Br)cn2c(Cc3ccsc3)c(-c3ccco3)nc12	6.3µM	16µM	?	-	?	?
Cc1ccc(C(=O)N(CCN2CCCCC2)CC2CCCN(C3CCCC3)C2)s1 (stereo not given)	-	-	-	-	8.9µM	?
COc1cc(-c2nc(-c3ccc(NC(=O)c4ccc(Br)o4)cc3)no2)cc(OC)c1OC	-	-	-	-	-	?
CN(C)CCNC(=O)COc1ccc(Cl)cc1Cl	-	-	-	-	-	-
CC(C)(C)C1CCc2c(sc(NC(=O)CSc3ncn[nH]3)c2C#N)C1 (stereo not given)	?	-	?	?	-	-
Clc1ccccc1CSc1cc2c(nn1)-c1ccccc1CC2	-	-	-	-	10µM	-
S=C(Nc1ccc(Cl)cc1)NC1CCCCC1	?	-	-	-	10µM	-
CNS(=O)(=O)c1cccc(C(=O)OCC(=O)c2ccc[nH]2)c1	-	-	-	-	-	?
Cc1sc2ccccc2[n+]1CCCC[n+]1c(C)sc2ccccc21	?	-	.	.	.	.
O=S(=O)(c1ccc(Cl)cc1)c1snnc1-c1ccccc1	14µM	-	20µM	-	?	25µM
C[C@@H](c1ccccc1)N1C[C@H](COCc2ccccc2)Oc2cc(N3CC[C@@H](N(C)C)C3)ccc2S1(=O)=O	.	.	28.2µM	-	?	22.4µM
Cc1cc(C)cc(CN2CCOc3ccc(CN4CCC(O)(c5cccnc5)CC4)cc3C2)c1	.	.	.	.	.	-
CN(C)c1ccc(-c2c3ccccc3nc3ccccc23)cc1	-	-	.	.	.	.
CC(C)(C)OC(=O)N(CCc1ccccc1)Cc1ccc(OCc2cccc(NC(=O)C3CC3)c2)cc1	-	-	-	-	7.9µM	-
CN(Cc1ccccc1)CC1CCCN(CCc2ccccc2F)C1 (stereo not given)	-	-	-	-	?	-
Cc1cc(C(=O)CN2C(=O)c3ccccc3S2(=O)=O)c(C)n1C(C)C	-	-	5µM	-	?	-
Nc1ncn(C(=S)Nc2ccccc2)n1	8.91µM	-	?	-	?	?
COc1ccc(CCN2C(=O)c3oc4cc(C)cc(C)c4c(=O)c3C2c2ccc(F)cc2)cc1OC (stereo not given)	-	-	-	.	-	-
SMILES	TGFb SMAD3 inh	HepG2 tox	ATXN2 expr inh	GLP-1R agonist	GLP1R inv ag	ATXN viability
CC(=O)Nc1ccc(S(=O)(=O)N2CCCCC2c2cccnc2)cc1 (stereo not given)	-	-	-	-	-	-
O=C1c2[nH]nc(-c3ccccc3O)c2C(c2cccc(Cl)c2)N1Cc1ccco1 (stereo not given)	?	11.2µM	-	-	?	?
NC(=O)c1ccc(N(C(N)=O)c2c(F)cccc2F)nc1-c1ccc(F)cc1F	.	.	-	.	.	.
Cc1nc(NC(=O)c2ccco2)sc1C(=O)O	-	5.01µM	-	-	?	-
FC(F)Oc1ccc(NC(=S)NC2CCCCCCC2)cc1	?	-	-	-	4.47µM	-
CCCCCCCCCCOC(=O)Cn1c(COc2cccc(C)c2)[n+](C)c2ccccc21	?	-	-	-	-	-
O=C(Nc1ccc(Cl)c(S(=O)(=O)N2CCOCC2)c1)c1ccccc1-c1ccc(C(F)(F)F)cc1	-	-	-	-	2.82µM	-
NC(c1csc(NC(=O)Nc2ccccc2Cl)n1)C1CCCCC1 (stereo not given)	?	-	-	-	-	-
Cc1cc(C)c2c(C)ccnc2c1	-	-	.	.	.	.
COc1ccccc1-c1cccc([C@@H]2C[C@H]3[C@H](CON3C)CN2Cc2ccccc2)c1	?	-	-	-	?	?
CCn1c(N2CCN(C(=O)C34CC5CC(CC(C5)C3)C4)CC2)nc2ccccc21	?	-	-	-	2µM	-
O=C(CCl)Nc1cccc(S(=O)(=O)N2CCCCCC2)c1	?	-	?	-	?	25.1µM
CCOC(=O)CNC(c1ccccc1)c1cc(Br)ccc1NC(=O)CCN1CCOCC1 (stereo not given)	?	13µM	.	-	-	?
CC(C)CNC(=S)Nc1ccc(Oc2ccccc2)cc1	-	-	-	-	11µM	-
COC(=O)C1=C(C)N=C2SC(C#N)=C(N)N2C1c1ccc(OCc2ccccc2)cc1 (stereo not given)	?	-	-	-	5µM	-
CCc1ccc(NS(=O)(=O)c2c(-c3ccccc3)csc2C(=O)OC)cc1	?	-	-	.	?	?
N#C/C(=C/c1ccc(Sc2nc3ccccc3[nH]2)o1)c1cccc(F)c1	?	-	?	-	?	-
CCn1nc(C)c2c(-c3ccccc3)cc(=O)n(C(C)C(=O)Nc3ccc(OC)c(OC)c3)c21 (stereo not given)	-	-	-	.	-	-
O=C(c1cccc([N+](=O)[O-])c1)N1CCN(C/C=C/c2ccccc2)CC1	?	-	-	-	-	-
CCCC1OC(c2cc3c(cc2Cl)OCO3)OCC1CC (stereo not given)	?	-	-	-	11.2µM	-
O=C(O)c1ccc(NCc2cccnc2)cc1	-	4µM	-	-	-	-
